In test [1] the test system is HaCat. As to the kind of experiment: Cytotoxic Profiling of Annotated Libraries Using Quantitative High-Throughput Screening (AID 1296008). For max response: % is set by controls: 0 for no effect and ±100 for the full control effect. Note: potency is the fitted concentration of half-maximal effect. The conditions noted are these: Five cell lines viability, CellTiter-Glo ATP luminescence, 48-72 h; max response: active compounds read low. A digest of the protocol:
(§1)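 Cells exposed to compounds for 48 or 72 hr at 37 degrees Celsius. Viability read as ATP-coupled luminescence with CellTiter-Glo after 10 min at room temperature.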

The next test relates to KB-3-1. The test is described as above. The conditions noted are these: Five cell lines viability, CellTiter-Glo ATP luminescence, 48-72 h; max response: active compounds read low. Summed up:
as §1
In general terms: In ATP-based viability assays light output follows the ATP content of the culture.

In a further test the test system is NIH3T3. The test is described as above. To be noted: Five cell lines viability, CellTiter-Glo ATP luminescence, 48-72 h; max response: active compounds read low. A digest of the protocol: as §1
In test [2] the test system is HACAT. As to the kind of experiment: qHTS assay to identify novel small-molecules to repurpose for Merkel cell carcinoma treatment (AID 1296009). To be noted: MCC and control cell lines, CellTiter-Glo viability, 72 h; at 44.8 µM (top of the series) unless noted. A digest of the protocol:
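Cells were treated for 72 hr at 37 degree celsius with compounds in 8- or 11-point dose response. Viability was read by CellTiter-Glo luminescence, normalized to no-cell (cytotoxicity) and DMSO controls.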
(Quantitative high-throughput screening tests each substance at several concentrations.)

Records with an inconclusive call do not appear. Values without a mark were called inactive. Active and inactive are the calls of the source. Calls come from the whole dose curve; as a rule, active = well fitted inhibition curve with a large enough effect; inconclusive = small, poorly fitted or top-dose-only effect; inactive = flat fitted curve, though single readings scatter.
Note: nearly all actives have a fitted effect of over 60% in size.

For the compound `NC(=O)c1nc(Nc2ccccc2)sc1NC(=O)C1CCCCC1`, the max response was -27.5% in the test with HaCat [1] and -18.8% in the test on NIH3T3. In addition, in the test on KB-3-1, the result was inactive.

`CCOC(=O)C1(CCOc2ccccc2)CCN(Cc2ccc(O)c(Cl)c2)CC1`: the max response in the test on HaCat [1] was 0.37%; in the test with KB-3-1, -15.3%; in the test with NIH3T3 it was -16.4%.

With `CC[C@H](C(=O)Nc1ccccc1N1CCCC1)c1ccccc1`, the max response in the test on HaCat [1] is -11.1%; in the test with KB-3-1, -2.95%; with NIH3T3, -0.387%.

`COc1ccc(Cl)c(Nc2ncnc3cc(OCC4CCN(C)CC4)c(OC)cc23)c1`: the results for the Potency in the test on HaCat [1] and with NIH3T3 were 4.11 µM (active) and 7.31 µM (active), respectively. For the same compound, in the test on KB-3-1, the max response is 2.68%.

On to `C=C1C(=O)O[C@@H]2C=C(COC(C)=O)CC/C=C(\CO)CC[C@@H]12`, for which the outcome with HaCat [1] and in the test with HACAT [2] was inactive. The max response was 7.74% in the test with KB-3-1 and -6.09% in the test on NIH3T3.

For the compound `Cc1ccc(N2CCN(S(=O)(=O)N3CCCCC3)CC2)c(C)c1`, the call with HaCat [1] and in the test with HACAT [2] was inactive. The max response with KB-3-1 is -2.41%; with NIH3T3, 4.82%.

In the case of `Fc1ccc(-c2cncc(CN3CCN(c4cccc5c4OCCO5)CC3)c2)cc1`, the compound was classed as inactive with HaCat [1] and with HACAT [2]. Also, the max response in the test on KB-3-1 was -10.8%; with NIH3T3, -12.4%.

On to `COc1cc2ncnc(Nc3ccc(O)c(Br)c3)c2cc1OC`, for which the Potency in the test on HaCat [1] is 3.66 µM (active); with NIH3T3, 11.6 µM (active). For the same compound, the max response in the test on KB-3-1 is 0.483%.

As for `CC(C)c1ccc(-c2cc(=O)c3ccccc3o2)cc1`, the max response is -4.45% in the test on HaCat [1], -3.41% with KB-3-1 and -24.9% with NIH3T3.

As for `OC1CCC(Nc2nc(-c3ccccc3)nc3[nH]ccc23)CC1` (stereo unspecified), the max response with HaCat [1] was -12.5%; in the test with KB-3-1, 7.97%; in the test with NIH3T3, -18.3%.

In the case of `CC(=O)Nc1cccc(-c2csc(Nc3cc(C)ccn3)n2)c1`, the max response in the test with HaCat [1] is -25.9%; in the test with KB-3-1 it was -18.5%; in the test with NIH3T3, -21%.

For `CCOc1ccc(-n2c(C(C)N(Cc3cccnc3)C(=O)Cc3ccc(F)c(C(F)(F)F)c3)nc3ncccc3c2=O)cc1` (stereo unspecified), the max response with HaCat [1] was -10.9%; in the test with NIH3T3 it was 2.59%. Besides, in the test on KB-3-1, the outcome was inactive.

As to `C=C1[C@H]2CC[C@H](C(=O)O)[C@@]23CC[C@H](C3)C1(C)C`, the max response with HaCat [1] is -74.2%. The call in the test on KB-3-1 and in the test with NIH3T3 was inactive.

For the compound `C/C=C(\C)C(=O)O[C@@H]1[C@@H](C)[C@]2(O)[C@@H]3C=C(C)C(=O)[C@H]3CC(CO)=C[C@H]2C2C(C)(C)[C@@]21OC(=O)C(C)CC` (stereo partly specified), the compound was called inactive in the test with HaCat [1]. Also, the max response in the test on KB-3-1 is 0.342%; in the test with NIH3T3, 4.54%. Moreover, the outcome in the test with HACAT [2] is “inactive [at 17.4 µM]”.

Turning to `CN1CCN(C(=O)CN[C@@H]2C[C@H]2c2ccc(OCc3ccccc3)cc2)CC1`, the max response in the test with HaCat [1] is -3.34%; with KB-3-1, -22.7%; in the test with NIH3T3, -9.45%.

For `COc1cc(N2CCOCC2)ccc1NC(=O)c1csc(-c2cccnc2)n1`, the figures for the max response with HaCat [1] and with KB-3-1 were -49.6% and 1.64%, respectively. Besides, the Potency in the test with NIH3T3 is 10.3 µM (active).

For `COc1ccc(-n2c(SCCCN3C(=O)c4cccc5cccc(c45)C3=O)nnc2-c2ccncc2)cc1`, the call in the test with HaCat [1] and in the test with HACAT [2] was inactive. For the same compound, the values for the max response in the test with KB-3-1 and in the test with NIH3T3 were -1.97% and -2.58%, respectively.

As to `CN1CCN(S(=O)(=O)c2ccc(-c3cnc(N)c(C(=O)Nc4cccnc4)n3)cc2)CC1`, the max response in the test on HaCat [1] was -21.1%; in the test on KB-3-1 it was 3.5%. The Potency in the test on NIH3T3 was 0.632 µM (active).

As to `Nc1nc(OCc2cc(Br)cs2)c2[nH]cnc2n1`, the max response with HaCat [1] is -1.07%; in the test on NIH3T3 it was 2.13%. The compound was called inactive with KB-3-1.

As to `C=C1C(=O)OC2C1CCC1(C)C(O)CCC(=C)C21` (stereo unspecified), the call in the test with HaCat [1] and in the test on HACAT [2] was inactive. Moreover, the values for the max response with KB-3-1 and in the test with NIH3T3 were 7.7% and -19.9%, respectively.

On to `NC(=O)C1=CC2C3C=CC2C(OC3=O)O1` (stereo unspecified), for which the max response was -28.3% in the test with HaCat [1], 5.92% in the test with KB-3-1 and 3.24% in the test with NIH3T3.

Regarding `COc1cc(C#N)ccc1S(=O)(=O)Nc1ccc2c(c1)cc(C)c(=O)n2C`, the results for the max response in the test with HaCat [1], in the test on KB-3-1 and in the test on NIH3T3 were -9.16%, -22.2% and -0.625%, respectively.

As for `O=S(=O)(Nc1ccccc1N1CCCCC1)c1ccc(Cl)s1`, the max response in the test on HaCat [1] was -19.5%; in the test on KB-3-1, -15.2%; in the test with NIH3T3, -6.22%.

For the compound `O=C(Nc1cnc(Cl)nc1)c1ccc(F)c(F)c1`, the outcome in the test with HaCat [1] and with HACAT [2] was inactive. Besides, the max response was 3.36% in the test on KB-3-1 and 1.41% with NIH3T3.

As for `COC(=O)c1sccc1S(=O)(=O)Nc1ccc(Nc2ccccc2)cc1OC`, the call with HaCat [1] and in the test on HACAT [2] was inactive. For the same compound, the max response was -21.5% in the test with KB-3-1 and 1.31% in the test with NIH3T3.

Consider `CCC(=O)N1CCOc2c(cc(-c3ccc(OC)c(OC)c3)cc2OC[C@H]2CCCN(C)C2)C1`, for which the max response was 3.21% in the test with HaCat [1] and -9.43% with KB-3-1. The compound was classed as inactive with NIH3T3.

Values taken from PubChem BioAssay (NCATS).
